About 83,000 compounds went through this panel and 20% of them were active in at least one assay; those are over-represented in the sample as a whole.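 Growth was measured after 48 h exposure to one concentration of compound in 96-well plates. Values under 10 count as active.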 The source made the active and inactive calls.
What was measured:
Assay in all cases: NCI-60 one-dose screen, 48 h (100 = growth as untreated, 0 = no growth, -100 = all killed)
Details in all cases: 10 µM
NCI-H23 lung = system: NCI-H23 lung
NCI-H226 lung = system: NCI-H226 lung
NCI-H322M lung = system: NCI-H322M lung
HOP-62 NSCLC = system: HOP-62 NSCLC
NCI-H460 lung = system: NCI-H460 lung
NCI-H522 lung = system: NCI-H522 lung
A549/ATCC NSCLC = system: A549/ATCC NSCLC
786-0 renal = system: 786-0 renal
COLO 205 colon = system: COLO 205 colon
DU-145 prostate = system: DU-145 prostate
K-562 leukemia = system: K-562 leukemia
MALME-3M melanoma = system: MALME-3M melanoma
MDA-MB-231 breast = system: MDA-MB-231 breast
RXF 393 renal = system: RXF 393 renal
SF-268 CNS = system: SF-268 CNS
SF-295 CNS = system: SF-295 CNS
SF-539 CNS = system: SF-539 CNS
UACC-257 melanoma = system: UACC-257 melanoma
M14 melanoma = system: M14 melanoma
HCT-15 colon = system: HCT-15 colon

Measured: growth

COc1cccc(C(=O)Nc2ccc(CN3CCc4nc5cc(OC)c(OC)cc5cc43)cc2)c1
active: NCI-H460 lung 9.4%
inactive: NCI-H23 lung 56.9% | NCI-H226 lung 68.4% | NCI-H322M lung 61.7% | HOP-62 NSCLC 81% | NCI-H522 lung 42.7% | A549/ATCC NSCLC 36.5% | 786-0 renal 64.1% | COLO 205 colon 44.1% | DU-145 prostate 46.1% | K-562 leukemia 24.5% | MALME-3M melanoma 51.8% | MDA-MB-231 breast 48% | RXF 393 renal 48.7% | SF-268 CNS 47% | SF-295 CNS 65.7% | SF-539 CNS 66.5% | UACC-257 melanoma 35.9% | M14 melanoma 38.1% | HCT-15 colon 47.7%

Clc1ccc(-c2cn(-c3ccccc3)c(-c3ccccc3)n2)c(Cl)c1
inactive: NCI-H23 lung 67.6% | NCI-H226 lung 40.7% | HOP-62 NSCLC 31.6% | NCI-H522 lung 42.6% | K-562 leukemia 24.8% | RXF 393 renal 41.3% | SF-295 CNS 19.5% | UACC-257 melanoma 52.2% | M14 melanoma 16.7%
active: NCI-H322M lung -17% | NCI-H460 lung -100% | A549/ATCC NSCLC -8.47% | 786-0 renal -50.3% | COLO 205 colon -64.3% | DU-145 prostate -89.7% | MALME-3M melanoma -43.3% | MDA-MB-231 breast -11.7% | SF-268 CNS -26.7% | SF-539 CNS -22.2% | HCT-15 colon -71.4%

CCCCCCCNc1nc(C=O)ncc1-c1ccc(C(F)(F)F)cc1
inactive: NCI-H23 lung 99.8% | NCI-H226 lung 98% | NCI-H322M lung 84.4% | HOP-62 NSCLC 101% | NCI-H460 lung 103% | NCI-H522 lung 80.1% | A549/ATCC NSCLC 96.4% | 786-0 renal 97% | COLO 205 colon 95.8% | DU-145 prostate 106% | K-562 leukemia 89.4% | MALME-3M melanoma 86.8% | MDA-MB-231 breast 117% | RXF 393 renal 97% | SF-268 CNS 98.8% | SF-295 CNS 103% | SF-539 CNS 107% | UACC-257 melanoma 107% | M14 melanoma 102% | HCT-15 colon 97.6%

CCOC(=O)N1C/C(=C/c2ccc(F)cc2)C(=O)/C(=C/c2ccc(F)cc2)C1
inactive: NCI-H23 lung 12.2% | NCI-H322M lung 53.9% | A549/ATCC NSCLC 22%
active: NCI-H226 lung -18.7% | HOP-62 NSCLC -12.9% | NCI-H460 lung 3.07% | NCI-H522 lung -52.4% | 786-0 renal -58.7% | COLO 205 colon 2.88% | DU-145 prostate -6.4% | K-562 leukemia 3.36% | MALME-3M melanoma -36.8% | MDA-MB-231 breast -2.86% | RXF 393 renal -83.4% | SF-268 CNS -12% | SF-295 CNS -22% | SF-539 CNS 3.86% | UACC-257 melanoma -14.7% | M14 melanoma -69% | HCT-15 colon -63.4%

COc1ccc2c(c1)O/C(=C\c1ccc([N+](=O)[O-])s1)C2=O
inactive: NCI-H226 lung 69.9% | NCI-H322M lung 29.7% | HOP-62 NSCLC 45.6% | A549/ATCC NSCLC 33.9% | 786-0 renal 69% | MALME-3M melanoma 80% | MDA-MB-231 breast 37.4% | SF-295 CNS 69% | SF-539 CNS 34.5% | UACC-257 melanoma 64.4% | M14 melanoma 30.3%
active: NCI-H23 lung 5.99% | NCI-H460 lung 2.82% | NCI-H522 lung -72.5% | COLO 205 colon -30% | DU-145 prostate -6.02% | K-562 leukemia -1.48% | RXF 393 renal -17.3% | SF-268 CNS -9.02% | HCT-15 colon 0.318%

Cc1cccc(NC2=C(C#N)C(=O)NC3(CCCC3)S2)c1
inactive: NCI-H23 lung 100% | NCI-H226 lung 96.5% | NCI-H322M lung 112% | HOP-62 NSCLC 98.7% | NCI-H460 lung 107% | NCI-H522 lung 15.8% | A549/ATCC NSCLC 30.2% | 786-0 renal 103% | COLO 205 colon 127% | DU-145 prostate 117% | K-562 leukemia 95.3% | MALME-3M melanoma 104% | MDA-MB-231 breast 110% | RXF 393 renal 102% | SF-268 CNS 103% | SF-295 CNS 108% | SF-539 CNS 91.5% | M14 melanoma 105% | HCT-15 colon 95.8%
active: UACC-257 melanoma -4.62%

O=C1C(=O)c2ccccc2C(O)=C1CCCc1ccc(C2CCCCCC2)cc1
inactive: NCI-H23 lung 23.4% | NCI-H226 lung 37.6% | NCI-H322M lung 23.7% | HOP-62 NSCLC 40.8% | NCI-H460 lung 11.6% | NCI-H522 lung 42% | A549/ATCC NSCLC 22.7% | 786-0 renal 55.7% | COLO 205 colon 36.5% | DU-145 prostate 44% | K-562 leukemia 23.7% | MALME-3M melanoma 13.5% | MDA-MB-231 breast 68.4% | RXF 393 renal 68.1% | SF-268 CNS 53.9% | SF-539 CNS 37.9% | UACC-257 melanoma 44% | M14 melanoma 49.3% | HCT-15 colon 25.2%
active: SF-295 CNS -0.205%

C=C(NC(=O)C(=C)NC(=O)c1csc(C2=NC3c4csc(n4)C4NC(=O)c5csc(n5)C(C(C)(O)C(C)O)NC(=O)C5CSC(=N5)/C(=C/C)NC(=O)C(C(C)O)NC(=O)c5csc(n5)C3(CC2)NC(=O)C(C)NC(=O)C(=C)NC(=O)C(=C)NC(=O)C(C(C)C)NC2C=Cc3c(C(C)O)cc(nc3C2O)C(=O)OC4C)n1)C(N)=O (stereo not given)
inactive: NCI-H23 lung 11.1% | NCI-H322M lung 45.9% | A549/ATCC NSCLC 31.7% | MDA-MB-231 breast 29.7% | RXF 393 renal 16.9% | SF-268 CNS 21.5% | SF-295 CNS 26.6% | UACC-257 melanoma 24.2%
active: NCI-H226 lung -26.3% | HOP-62 NSCLC 2.24% | NCI-H460 lung 1.43% | NCI-H522 lung -39.1% | 786-0 renal -10.4% | COLO 205 colon -70.2% | DU-145 prostate -23% | K-562 leukemia -11.3% | MALME-3M melanoma -64.6% | SF-539 CNS -22.5% | M14 melanoma -29.5% | HCT-15 colon -23.7%

COc1cccc(NC(=O)c2sc3nc4c(cc3c2N)C(O)CCC4)c1 (stereo not given)
inactive: NCI-H23 lung 33.1% | NCI-H226 lung 66.9% | NCI-H322M lung 44.5% | HOP-62 NSCLC 32.6% | NCI-H460 lung 10.2% | A549/ATCC NSCLC 22.3% | 786-0 renal 43.5% | MALME-3M melanoma 81.3% | MDA-MB-231 breast 23.9% | SF-268 CNS 30.6% | UACC-257 melanoma 55% | M14 melanoma 11.8% | HCT-15 colon 19.4%
active: NCI-H522 lung -10.5% | COLO 205 colon -7.73% | DU-145 prostate -10.9% | K-562 leukemia 7.8% | RXF 393 renal -0.406% | SF-295 CNS 5.44% | SF-539 CNS -17.6%

CC(=O)[C@H]1CC[C@H]2[C@@H]3CCC4=CC(=O)C=C[C@]4(C)[C@H]3CC[C@]12C
inactive: NCI-H23 lung 90% | NCI-H226 lung 88.4% | NCI-H322M lung 97% | HOP-62 NSCLC 100% | NCI-H460 lung 96.1% | NCI-H522 lung 81.4% | A549/ATCC NSCLC 94.4% | 786-0 renal 99.8% | COLO 205 colon 119% | DU-145 prostate 108% | K-562 leukemia 76.6% | MALME-3M melanoma 89.3% | MDA-MB-231 breast 100% | RXF 393 renal 125% | SF-268 CNS 102% | SF-295 CNS 92.5% | SF-539 CNS 87.9% | UACC-257 melanoma 87.8% | M14 melanoma 107% | HCT-15 colon 106%

O=C1NC(=O)N(Cc2ccccc2)CC1Br (stereo not given)
inactive: NCI-H23 lung 52.6% | NCI-H226 lung 83.2% | NCI-H322M lung 104% | HOP-62 NSCLC 79.2% | NCI-H460 lung 96.7% | A549/ATCC NSCLC 102% | 786-0 renal 63% | COLO 205 colon 64.9% | DU-145 prostate 104% | K-562 leukemia 37.4% | MALME-3M melanoma 77.8% | MDA-MB-231 breast 89.3% | RXF 393 renal 68% | SF-268 CNS 80.2% | SF-295 CNS 136% | SF-539 CNS 86.5% | UACC-257 melanoma 82.1% | M14 melanoma 11.4% | HCT-15 colon 45.2%
active: NCI-H522 lung -9.22%

C#Cc1ccc(-n2c(/C=C/c3ccc4ccccc4c3)nc3ncccc3c2=O)cc1
inactive: NCI-H23 lung 67.5% | NCI-H226 lung 13.2% | NCI-H322M lung 71.9% | HOP-62 NSCLC 63% | NCI-H460 lung 39% | A549/ATCC NSCLC 34% | 786-0 renal 54.3% | COLO 205 colon 26% | DU-145 prostate 60.1% | MALME-3M melanoma 39.5% | MDA-MB-231 breast 42.1% | SF-268 CNS 37.8% | SF-295 CNS 19.6% | SF-539 CNS 70.5% | UACC-257 melanoma 13% | HCT-15 colon 25.4%
active: NCI-H522 lung 8.75% | K-562 leukemia 6.94% | RXF 393 renal -21.4% | M14 melanoma 1.76%

CS(=O)(=O)Nc1ccc(Nc2c3ccccc3nc3cc(N)ccc23)cc1
active: NCI-H226 lung -13.9% | NCI-H460 lung 1.01% | NCI-H522 lung -11.5% | 786-0 renal 2.37% | MALME-3M melanoma -32.7% | SF-295 CNS -23.3% | SF-539 CNS 2.88% | UACC-257 melanoma 0.44% | M14 melanoma 7.54%
inactive: NCI-H23 lung 20.5% | NCI-H322M lung 42% | HOP-62 NSCLC 11.9% | A549/ATCC NSCLC 11% | COLO 205 colon 51.9% | DU-145 prostate 16.9% | K-562 leukemia 22.7% | MDA-MB-231 breast 85.8% | RXF 393 renal 64.2% | SF-268 CNS 13% | HCT-15 colon 73.6%

COc1cc2nc(Nc3cccc(C(=O)O)c3)nc(N)c2cc1OC
inactive: NCI-H23 lung 128% | NCI-H226 lung 91.4% | NCI-H322M lung 126% | NCI-H460 lung 108% | NCI-H522 lung 87.4% | A549/ATCC NSCLC 104% | COLO 205 colon 111% | DU-145 prostate 102% | K-562 leukemia 108% | MALME-3M melanoma 111% | MDA-MB-231 breast 86.8% | RXF 393 renal 106% | SF-268 CNS 95.3% | SF-295 CNS 96.4% | SF-539 CNS 97% | UACC-257 melanoma 97.5% | HCT-15 colon 102%
active: HOP-62 NSCLC -37.3% | 786-0 renal -9.99% | M14 melanoma -45.1%

— PubChem BioAssay (NCI)
